# Compound activity deposited in PubChem by National Center for Advancing Translational Sciences (NCATS).
# Shown are actives, neighbours in structure and some others; about 18% of the full set was active somewhere.
# RORgamma inh: ROR gamma (mouse) transcription inhibition. Drosophila S2 Gal4-RORgamma UAS-luciferase reporter, 20 h. actives 5.4% (n = 310,000). P51450. Potency, µM (highest dose often 53.6 µM), for the others: at the top dose activity change, negative = inhibition, actives largely listed as inhibitors. AID 2551; note: potency is the fitted concentration of half-maximal effect; nearly all actives have a fitted effect of over 60% in size
# Target sequence (P51450 whole entry, looked up, the tested form may be a part): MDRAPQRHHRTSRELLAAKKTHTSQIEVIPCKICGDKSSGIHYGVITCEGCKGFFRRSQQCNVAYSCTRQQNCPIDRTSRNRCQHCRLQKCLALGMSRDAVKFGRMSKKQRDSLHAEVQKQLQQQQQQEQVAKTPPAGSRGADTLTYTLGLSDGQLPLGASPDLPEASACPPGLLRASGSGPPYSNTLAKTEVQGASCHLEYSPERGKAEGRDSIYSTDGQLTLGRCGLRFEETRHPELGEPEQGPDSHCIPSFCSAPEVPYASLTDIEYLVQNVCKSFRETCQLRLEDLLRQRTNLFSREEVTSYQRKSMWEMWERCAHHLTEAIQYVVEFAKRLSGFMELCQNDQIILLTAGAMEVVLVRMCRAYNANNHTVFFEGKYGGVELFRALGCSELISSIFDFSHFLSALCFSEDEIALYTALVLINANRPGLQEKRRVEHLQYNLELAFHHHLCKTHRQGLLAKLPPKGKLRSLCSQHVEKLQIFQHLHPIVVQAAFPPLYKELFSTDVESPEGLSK
#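 Luminescence from a UAS-regulated Photinus luciferase reporter in stably transfected Drosophila Schneider cells is measured; decreased signal marks ROR gamma inhibition. Fusion expression is induced by 700 uM copper sulfate for 20 hr.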
# TDP1 cell CPT: DT40-hTDP1 cell growth loss with CPT; Potency, µM (titrated, usually from 46.2 µM), for inactives: at the top dose activity change, negative = growth inhibition, actives largely listed as inhibitors; actives 12% (n = 420,000); chicken DT40 Tdp1-/-;hTDP1 cells + 20 nM CPT, ATP luminescence, 48 h; note: potency is the fitted concentration of half-maximal effect; nearly all actives have a fitted effect of over 55% in size
#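 Cell growth measured by CellTiter-Glo luminescence after a minimum 48 h, 37 C compound exposure with 20 nM CPT in Tdp1-knockout DT40 cells stably expressing hTDP1, seeded 400/well; qHTS titration format.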
# LDHA block: LDHA (human) enzyme inhibition; activity change, % (values are at about 110 or 230 µM); purified LDHA, NADH/diaphorase-resazurin fluorescence; active compounds read low; actives 0.15% (n = 480,000); AID 1347041; P00338; in the data active = activity change below about -30%; inconclusive = mostly about -25% to -30%;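 note: plate controls were DMSO wells for no effect and wells without enzyme for full effect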
#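 LDH5 2 nM; NADH 0.06 mM, pyruvate 0.2 mM; 200 mM Tris pH 7.4, EDTA, Tween-20; 5 min RT. Detection: diaphorase 0.133 mg/mL + resazurin 37 µM, fluorescence ex540/em590 at 0 and 20 min; normalized to enzyme-free and DMSO wells.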
# IL-1B inflam inh: inhibitors of inflammasome signaling (IL-1 beta secretion) | activity change, % at 57.5 µM | THP-1 LPS/ATP IL-1B secretion, AlphaLISA, 16 h; active compounds read low | AID 743279 | actives 4.7% (n = 360,000); in the data active = activity change below about -50%; inconclusive = mostly about -30% to -49%
#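 Secreted IL-1B measured by AlphaLISA bead assay after 16 h compound exposure of THP-1 cells; compounds (final up to 57.5 uM) added 1 h before LPS (250 ng/mL) and ATP (1.25 mM) stimulation; lower signal means less secretion.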
# VP16 counter: counter-screen for ROR gamma inhibitors: Gal4-VP16 reporter. Potency, µM (highest dose often 53.6 µM), inactives show top-dose activity, negative = inhibition, actives largely listed as inhibitors. actives 3.5% (n = 310,000). Drosophila S2 Gal4-VP16 UAS-luciferase, luminescence, 20 h. AID 2546;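 note: Gal4-VP16 expression switched on by copper sulfate through the metallothionein promoter; potency is the fitted concentration of half-maximal effect; nearly all actives have a fitted effect of over 50% in size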
# TDP1 cell noCPT: qHTS for Inhibitors of human tyrosyl-DNA phosphodiesterase 1 (TDP1): qHTS in cells in absence of CPT. DT40 Tdp1-/- hTDP1 cells, no CPT, ATP luminescence, 48 h. Potency, µM (titrated, usually from 46.2 µM), for the others: at the highest dose activity change, negative = growth inhibition, actives largely listed as inhibitors. actives 15% (n = 420,000). AID 686978, 2013; note: potency is the fitted concentration of half-maximal effect; nearly all actives have a fitted effect of over 55% in size
#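 Chicken DT40 Tdp1-/- cells stably complemented with human TDP1 were seeded at 400 cells/well with DMSO in place of 20 nM camptothecin. After compound pinning, cells grew at least 48 hr at 37 °C; viability read by CellTiter-Glo luminescence.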
# An asterisk follows results filed as active; i = inactive; ? = inconclusive; · = no result given; [ ] = dose if it differs, or a comment. Unless noted, calls come from the whole dose curve; as a rule, active = well fitted curve in the direction sought with a large enough effect; inconclusive = small, poorly fitted or top-dose-only effect, or another doubt; inactive = no such curve, though single readings can be large; an effect the other way counts as inactive or inconclusive. Unless noted, % is set by controls: 0 for no effect and ±100 for the full control effect.
SMILES,RORgamma inh,TDP1 cell CPT,LDHA block,IL-1B inflam inh,VP16 counter,TDP1 cell noCPT
C=CCN(Cc1ccc(OC)cc1)C(=O)c1cc(=O)c2ccccc2o1,·,·,-12,·,·,·
Cc1ccc(/C=C/c2nc3ccccc3s2)s1,?,-12%,-6,-1,10µM*,-25%
Cc1ccc(C)c(C(=O)c2cc3ccccc3o2)c1,·,·,13,·,·,·
COc1cc(OC)c2cc(C(=O)N3CCC(c4nnc5ccccn45)CC3)n(C)c2c1,·,·,-5,·,·,·
COc1cc(C(C)=O)ccc1OCC(O)CN1CCN(c2cc(C)cc(C)c2)CC1 (stereo unspecified),17%,?,0,-15,7%,16µM*
CC(NC1CCCCC1)C(=O)NN=C(c1ccccc1)c1ccccc1 (stereo unspecified),3%,?,-5,-63*,-13%,?
Cc1cc(C)cc(N(CC(=O)NCCSc2ccccn2)S(=O)(=O)c2ccccc2)c1,24%,?,-8,-12,-2%,26µM*
COc1cccc(-n2c(N)c(-c3nc4ccccc4[nH]3)sc2=S)c1,?,-5%,1,7,?,-17%
CC(C)COc1ccccc1N,·,·,6,·,·,·
N#Cc1ccccc1Oc1ccccc1C=O,-20%,?,-1,25,-2%,16µM*
COc1ccc(Cc2nnc3n2N(C(C)=O)C(c2ccc(C)cc2)=C(C(C)=O)S3)cc1,·,·,12,·,·,·
CCCOc1ccc(Cn2c(SCC(=O)NC(C)(C)C)nc3c(sc4ncccc43)c2=O)cc1,·,·,4,·,·,·
CC1Cc2cc(S(=O)(=O)N3CCC(C(=O)N4CCCCC4)CC3)ccc2N1C(=O)C1CC1 (stereo unspecified),-12%,?,-5,1,5%,-17%
O=S(=O)(c1ccc(Cl)cc1)c1nc(-c2cccs2)oc1SCc1ccccc1F,·,16µM*,-4,·,·,23µM*
Cc1ccc(-c2[nH]c(-c3ccccc3)nc2SCC(=O)NCC2CCCO2)cc1 (stereo unspecified),0%,15µM*,-6,-17,?,23µM*
CCCc1nc2ccccc2n1CCc1ccccc1,7.1µM*,29µM*,-3,-6,-29%,21µM*
O=C(C1CCCCN1S(=O)(=O)c1ccccc1)N1CCN(C(c2ccccc2)c2ccccc2)CC1 (stereo unspecified),-15%,23µM*,0,12,9%,21µM*
O=C(c1cn(-c2ccccc2)nc1-c1cccs1)N(CCO)Cc1ccccc1,16%,-29%,0,-11,?,18µM*
COc1cc(-c2csc(C)n2)ccc1O,16%,-24%,2,7,14%,-5%
O=C(Nc1cccc(Cl)c1)c1ccc(OC(=S)N2CCOCC2)cc1,3%,?,-3,11,8%,?
O=C(O)Cn1c(=O)c2c3c(sc2n(Cc2ccc(F)cc2)c1=O)CCC3,·,·,5,·,·,·
O=C(COC(=O)c1ccc2ccccc2n1)Nc1cccc(Cl)c1,·,·,-14,·,·,·
O=C(NC(=S)NC1CCSC1=O)c1cccs1 (stereo unspecified),-30%,-4%,-8,-15,?,29µM*
COc1cc(NC(C)CCc2ccccc2)cc(OC)c1OC (stereo unspecified),0%,13µM*,23,-7,1%,10µM*
COc1cc(C(C)=O)ccc1OCCCOc1cccc2cccnc12,?,18µM*,-9,-11,17%,?
SMILES,RORgamma inh,TDP1 cell CPT,LDHA block,IL-1B inflam inh,VP16 counter,TDP1 cell noCPT
CCCCOc1ccc(C(=O)OCC(=O)c2cccs2)cc1,·,·,5,·,·,·
COc1ccc([C@@]23Oc4cc(OC)cc(OC)c4[C@]2(O)[C@H](O)[C@H](C(=O)N(C)C)[C@H]3c2ccccc2)cc1,·,0.0073µM*,-3,-3,·,0.0092µM*
COc1cc(C#N)ccc1OCc1ccc(F)cc1Br,·,·,8,·,·,·
Cc1ccc(C)c(C(=O)OCC(=O)c2c[nH]c3ccccc23)c1,·,·,1,·,·,·
CCCOc1ccc2c(=O)c(-c3cc(C(=O)OC)oc3C)c(C)oc2c1,27%,13µM*,-1,?,-12%,18µM*
C#CCN(Cc1ccc(F)cc1)C(=O)NCC1CCN(Cc2ccccc2)CC1,·,·,5,·,·,·
O=C(/C=C/c1ccco1)Nc1cccc(C(=O)Nc2ccccc2C(=O)O)c1,-2%,-2%,?,74,-3%,16%
O=S1(=O)CCN(Cc2cccc(Br)c2)c2c(F)nc(N3CCOCC3)c(F)c21,·,·,60,·,·,·
Cc1ccc(S(=O)(=O)c2c(N)n(CCC(C)C)c3nc4ccccc4nc23)cc1,?,?,6,-63*,-24%,?
CCOc1ccc2nc(N(CCN(C)C)C(=O)c3cc4ccccc4cc3OC)sc2c1,-12%,?,-1,?,-6%,?
COc1ccc(-c2cc(NC(C)=O)c3ncc(-c4ccccc4)n3c2)cc1OC,·,?,9,-25,·,?
COc1ccc(CCNc2oc(COc3cccc(C)c3)nc2C#N)cc1OC,·,?,-5,·,·,23µM*
Cc1ccc(S(=O)(=O)N(Cc2ccc(F)cc2)Cc2ccco2)cc1,38%,-30%,-3,-11,-8%,?
CC1(Oc2cccc(F)c2)CCN(Cc2ccc(-c3ccccn3)cc2)C1 (stereo unspecified),·,?,-6,7,·,18µM*
COC(=O)c1ccccc1NC(=S)NC(=O)CC(C)C,13µM*,-26%,-1,16,?,0%
CCCNc1c(NC(=O)NCCCOC)c(=O)oc2ccccc12,·,·,17,·,·,·
Cc1nc2ccccc2n1CCOc1ccc(F)cc1,1%,?,-2,-7,?,18µM*
O=C(CSCc1nc2ccccc2[nH]1)N1CCN(c2cccc(Cl)c2)CC1,11µM*,23µM*,-8,?,?,?
COc1ccc(N2C(=O)/C(=C\c3ccco3)N=C2SCC(=O)NC(C)(C)C)cc1Cl,?,?,2,?,?,?
Cc1ccsc1C(=O)N1CCN(c2ncc(C(F)(F)F)cc2Cl)CC1,·,12µM*,-1,-20,·,15µM*
C(=C\c1ccccc1)/CNCC1CCNCC1,·,·,1,·,·,·
COc1ccccc1N1CCN(C(=O)/C=C/c2ccc(C)cc2)CC1,2%,?,1,8,3%,13µM*
CCOC(=O)c1ccc(NC(=O)C2Cc3ccccc3CN2S(=O)(=O)c2ccc(Cl)cc2)cc1 (stereo unspecified),·,?,-5,·,·,16µM*
